This passage reports outcome and Potency results from PubChem BioAssay (Tox21).

Inconclusive results are not listed. The source made the active and inactive calls. Unless noted, calls come from the whole dose curve; as a rule, active = well fitted curve in the direction sought with a large enough effect in the repeat runs; inconclusive = weak or mixed curves; inactive = flat fitted curve, though single readings scatter.

Assay [1] in a line: qHTS assay to test for compound auto fluorescence at 535 nm (green) in HEK293 cells (AID 720680). (In general: qHTS replaces the single test concentration by a dilution series.)
Assay [2] in a line: qHTS assay to test for compound auto fluorescence at 460 nm (blue) in HEK293 cell free culture (AID 720681). In a few lines:
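Test compounds were pinned into cell-free culture medium (DMEM with 10% FBS) and fluorescence was read directly at Ex/Em 405/460 nm. Signals were expressed as fluorescence equivalents of triamterene, with DMSO vehicle as control.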

The nature of assay [3]: qHTS assay to test for compound auto fluorescence at 535 nm (green) in HEK293 cell free culture (AID 720682). In a few lines:
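No cells present: wells hold DMEM supplemented with 10% FBS, into which compound or vehicle is pinned. Green emission is then recorded (485 nm excitation, 535 nm emission) and scaled to fluorescein.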

Assay [4] in a line: qHTS assay to test for compound auto fluorescence at 590 nm (red) in HEK293 cell free culture (AID 720683). In a few lines: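 Tox21 10K library compounds were pinned into cell-free DMEM with 10% FBS and fluorescence was read at excitation 540 nm. Activity is expressed as Rose Bengal sodium equivalency.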
Assay [5] is described as follows: qHTS assay to test for compound auto fluorescence at 590 nm (red) in HepG2 cell free culture (AID 720684). In a few lines: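 Red fluorescence (540 nm excitation, 590 nm emission) was measured after compound transfer into cell-free MEM supplemented with 10% FBS. Values are equivalencies against Rose Bengal sodium.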
Assay [6] is described as follows: qHTS assay to test for compound auto fluorescence at 460 nm (blue) in HepG2 cell free culture (AID 720685). In a few lines: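 Compound (23 nL) or DMSO pinned into cell-free MEM with 10% FBS; blue fluorescence read at 405/460 nm excitation/emission, expressed as auto-fluorescence equivalency to triamterene.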
Assay [7] in a line: qHTS assay to test for compound auto fluorescence at 535 nm (green) in HepG2 cell free culture (AID 720686).
Assay [8] can be described thus: qHTS assay to test for compound auto fluorescence at 460 nm (blue) in HepG2 cells (AID 720687). In a few lines:
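Cells (2,000/well in MEM with 10% FBS) attached overnight at 37 C, then were exposed to compound or DMSO for 1 hr at 37 C, 5% CO2. Fluorescence read at Ex/Em 405/460 nm, expressed as triamterene-equivalent signal.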

The target in assay [9] is Glucocorticoid receptor (Homo sapiens) (UniProt P04150). Briefly: qHTS assay to identify small molecule agonists of the glucocorticoid receptor (GR) signaling pathway (AID 720691; active = well fitted activation curve with a large enough effect in the signal ratio in the repeat runs, not every such curve was filed as active; the % refers to the signal ratio). In a few lines:
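Reporter read-out: fluorescence intensity following 2 h room-temperature LiveBLAzer B/G FRET substrate loading. Prior step: GR-bla HeLa cells held 4 h, then treated 18 h at 37 C.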

For assay [10] the target is unchanged. Description: qHTS assay to identify small molecule antagonists of the glucocorticoid receptor (GR) signaling pathway (AID 720692; active = well fitted inhibition curve with a large enough effect in the signal ratio in the repeat runs, not every such curve was filed as active; the % refers to the signal ratio; note: potency is the fitted concentration of half-maximal effect). In a few lines: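 Dexamethasone (5 nM final) stimulated a stably integrated GRE-beta-lactamase reporter in HeLa cells during 18 h co-incubation with compounds; signal was quantified as fluorescence intensity of B/G FRET substrate after 2 h.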

Glucocorticoid receptor (Homo sapiens), sequence (P04150 whole entry, looked up): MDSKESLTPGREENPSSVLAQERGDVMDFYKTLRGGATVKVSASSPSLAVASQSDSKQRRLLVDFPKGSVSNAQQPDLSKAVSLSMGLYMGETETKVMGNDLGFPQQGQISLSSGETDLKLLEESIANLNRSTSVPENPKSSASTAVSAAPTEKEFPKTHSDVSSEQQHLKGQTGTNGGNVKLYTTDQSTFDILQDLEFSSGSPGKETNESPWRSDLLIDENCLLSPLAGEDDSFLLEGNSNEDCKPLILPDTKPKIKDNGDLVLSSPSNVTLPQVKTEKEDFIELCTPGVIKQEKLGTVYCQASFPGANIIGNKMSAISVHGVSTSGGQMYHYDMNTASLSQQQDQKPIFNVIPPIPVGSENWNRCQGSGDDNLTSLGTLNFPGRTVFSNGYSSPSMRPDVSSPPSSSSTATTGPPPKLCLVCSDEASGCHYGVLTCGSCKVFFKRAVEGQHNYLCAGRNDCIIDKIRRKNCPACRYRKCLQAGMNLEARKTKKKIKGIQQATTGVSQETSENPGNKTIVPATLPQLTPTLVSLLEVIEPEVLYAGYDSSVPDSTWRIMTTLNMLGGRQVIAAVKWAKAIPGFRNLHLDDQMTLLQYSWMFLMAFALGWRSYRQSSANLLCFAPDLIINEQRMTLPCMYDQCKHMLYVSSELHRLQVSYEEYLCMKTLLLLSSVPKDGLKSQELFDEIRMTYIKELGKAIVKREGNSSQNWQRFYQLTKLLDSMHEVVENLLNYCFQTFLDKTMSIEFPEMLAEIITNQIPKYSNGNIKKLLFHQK

For `O=C1CCCN1CCO`, the compound was called inactive in assay [1], in assay [3], in [4], in assay [5], in assay [6] and in [7]. The compound was called inactive in assay [8]. Besides, the Potency result in assay [2], in assay [9] and in [10] was “inactive” each time.
As for `CC/C=C\CCO`, the call in assay [1], in assay [3], in assay [4], in [5], in assay [6] and in [7] was inactive. For the same compound, in assay [8], the compound was classed as inactive. Moreover, the Potency result in assay [2], in assay [9] and in assay [10] was “inactive” each time.
Consider `CCCCCCCCCCCCCCCCC(=O)O`, for which the outcome in [1], in [3], in assay [4], in [5], in [6] and in [7] was inactive. In [8], the result was inactive. Further, the Potency result in assay [2], in assay [9] and in [10] was “inactive” in each case.
Turning to `COC(=O)c1cc(Cl)ccc1[N+](=O)[O-]`, the compound was classed as inactive in assay [1], in assay [3], in assay [4], in assay [5], in assay [6] and in [7]. The outcome in [8] was inactive. The Potency entry in [2], in assay [9] and in assay [10] was “inactive” in each case.
With `CCCCCCCCCCCCSCCOCCO`, the result in assay [1], in assay [3], in assay [4], in [5], in [6] and in [7] was inactive. The outcome in assay [8] was inactive. For the same compound, the Potency result in [2], in assay [9] and in assay [10] was “inactive” throughout.
Take `CCCCCCOC(=O)c1ccccc1`: the result in [1], in assay [3], in assay [4], in assay [5], in [6] and in assay [7] was inactive. The outcome in assay [8] was inactive. Besides, the Potency result in assay [2], in [9] and in assay [10] was “inactive” each time.
Take `[O-][n+]1ccc(Cl)cc1`: the compound was called inactive in assay [1], in assay [3], in assay [4], in [5], in assay [6] and in assay [7]. Besides, the outcome in assay [8] was inactive. Further, the Potency result in assay [2], in [9] and in assay [10] was “inactive” throughout.
For `CCOC(=O)CC(O)(CC(=O)OCC)C(=O)OCC`, the compound was called inactive in assay [1], in assay [3], in assay [4], in assay [5], in assay [6] and in assay [7]. Further, in [8], the compound was called inactive. Besides, the Potency result in assay [2], in assay [9] and in assay [10] was “inactive” throughout.
As to `C=CC(=O)NC(C)(C)C`, the compound was called inactive in assay [1], in assay [3], in assay [4], in assay [5], in assay [6] and in assay [7]. The compound was classed as inactive in assay [8]. For the same compound, the Potency result in assay [2], in assay [9] and in [10] was “inactive” each time.
On to `O=C(O)c1cc(C(=O)O)cc([N+](=O)[O-])c1`, for which the compound was classed as inactive in assay [1], in [3], in [4], in [5], in assay [6] and in [7]. The compound was called inactive in assay [8]. Moreover, the Potency entry in assay [2], in assay [9] and in [10] was “inactive” each time.
On to `CS(C)=O`, for which the compound was called inactive in [1], in assay [3], in assay [4], in assay [5], in [6] and in assay [7]. The outcome in assay [8] was inactive. The Potency entry in assay [2], in assay [9] and in assay [10] was “inactive” each time.
`CC(C(=O)O)c1ccc(/C=C2\CCCCC2=O)cc1` (configuration not stated): the compound was classed as inactive in assay [1], in assay [3], in assay [4], in assay [5], in assay [6] and in assay [7]. Further, the call in assay [8] was inactive. In addition, the Potency result in assay [2], in assay [9] and in assay [10] was “inactive” each time.
As for `Nc1ccc(C(=O)Oc2ccccc2)c(O)c1`, the call in [1], in [3], in [4], in assay [5], in [6] and in assay [7] was inactive. Also, the call in assay [8] was inactive. For the same compound, the Potency result in [2], in assay [9] and in assay [10] was “inactive” each time.
Regarding `C1=COCCC1`, the compound was classed as inactive in assay [1], in assay [3], in [4], in [5], in [6] and in [7]. Besides, in assay [8], the compound was called inactive. The Potency result in assay [2], in assay [9] and in assay [10] was “inactive” throughout.
`CCn1nc(Cc2ccccc2)cc1C1CCN(C[C@H]2C[C@H](N(C)[C@@H](C(=O)O)C(C)C)C[C@@H]2c2cccc(F)c2)CC1`: the outcome in assay [1], in [3], in assay [4], in assay [5], in assay [6] and in [7] was inactive. Moreover, the compound was called inactive in assay [8]. In addition, the Potency entry in assay [2], in [9] and in [10] was “inactive” throughout.
Consider `CCCOC(C)=O`, for which the compound was classed as inactive in [1], in assay [3], in assay [4], in [5], in assay [6] and in assay [7]. For the same compound, the Potency entry in assay [2], in [9] and in [10] was “inactive” each time.
For the compound `Cc1ccc2c(Cl)cc(Cl)c(O)c2n1`, the result in [1], in assay [3], in assay [4], in assay [5], in [6] and in assay [7] was inactive. For the same compound, the result in assay [8] was inactive. In addition, the Potency entry in [2] and in [9] was “inactive” each time. The Potency in [10] was 16.9 µM (active).
As for `CC1=C(C)C(=O)C(C(CCCCCC(=O)O)c2ccccc2)=C(C)C1=O` (configuration not stated), the call in assay [1], in assay [3], in [4], in assay [5], in [6] and in assay [7] was inactive. Also, the compound was called inactive in [8]. Moreover, the Potency entry in [2], in assay [9] and in assay [10] was “inactive” in each case.
Consider `CCCCCCCCCCCC(=O)OCC`, for which the result in assay [1], in assay [3], in assay [4], in [5], in assay [6] and in [7] was inactive. In assay [8], the outcome was inactive. Besides, the Potency result in assay [2], in assay [9] and in assay [10] was “inactive” throughout.
For `C/C(=C\C(C)CC(C)CC(C)C)C1CC(=O)OC1=O` (configuration not stated), the compound was classed as inactive in assay [1], in [3], in assay [4], in [5], in assay [6] and in assay [7]. In addition, the Potency entry in assay [2] and in [9] was “inactive” each time. In assay [10], the Potency was 24.6 µM (active).
For the compound `OCCCO`, the compound was classed as inactive in assay [1], in assay [3], in assay [4], in assay [5], in assay [6] and in assay [7]. Further, the Potency entry in assay [2], in assay [9] and in [10] was “inactive” throughout.
For `N#C[C@@H]1CC(F)(F)CN1C(=O)CNC1CC2CCC(C1)N2c1ncccn1` (some centres not stated), the call in assay [1], in [3], in assay [4], in assay [5], in [6] and in assay [7] was inactive. Moreover, the compound was classed as inactive in assay [8]. Further, the Potency result in assay [2], in assay [9] and in assay [10] was “inactive” each time.
Regarding `CCCc1nc(C)c2c(=O)[nH]c(-c3cc(S(=O)(=O)N4CCN(CC)CC4)ccc3OCC)nn12`, the outcome in assay [1], in assay [3], in assay [4], in assay [5], in assay [6] and in assay [7] was inactive. Moreover, in assay [8], the call was inactive. Also, the Potency result in [2], in [9] and in [10] was “inactive” throughout.
